The list shows a part of the results. Inconclusive results are not listed. Unmarked numbers belong to inactive results. Activity calls are given as the source filed them. The call rests on the fitted dose curve; in most records, active means well fitted inhibition curve with a large enough effect; inconclusive means small, poorly fitted or top-dose-only effect; inactive means no such curve, though single readings can be large or run the other way.

The test can be described thus: qHTS of pediatric cancer cell lines to identify multiple opportunities for drug repurposing: Orthogonal 3D caspase screen for TC32 cells. The following applies: TC32 3D spheroids, caspase-3/7 fluorescence imaging, 24 h; series mostly up to 30.7 µM; caspase activation, negative = activation: at the top concentration. From the text: Drug repurposing or repositioning has been offered as a strategy for drug development in oncology programs. This approach has special potential for childhood cancers and other rare or orphan diseases, where the expected return on new drug development has been a disincentive to pharmaceuticals. […] In this project we exploit the poly-pharmacology of drugs to discover new indications via phenotypic screening of a panel of 19 well-characterized cell lines derived from solid tumors seen in children and adolescents. The goal is to identify approved drugs with previously unrecognized anticancer properties that has the potential to reveal new mechanisms and biological processes involved in carcinogenesis or drug resistance. We employed a titration-based paradigm (quantitative high-throughput screening or qHTS), where all compounds were tested at multiple concentrations for their effect on cell viability. Concentration-response curves (CRCs) were derived directly from the primary screen, and both potency and efficacy values were used to identify compounds with robust bioactivity profiles. […] These two assays will be used to validate active compounds and assess the correlation of compound's potency in 2D vs 3D cultures on selected cell lines. Assay Submitter: Nathalia J. Martinez, National Center for Advancing Translational Sciences, National Institutes of Health, Rockville, MD, USA; email: natalia.martinez@nih.gov Shen, M et al. Quantitative high-throughput phenotypic screening of pediatric cancer cell lines identifies multiple opportunities for drug repurposing. Oncotarget 2017 Dec 19;9(4):4758-4772. PMID 29435139.
The cells were obtained from University of North Carolina (UNC), Pediatric Preclinical Testing Program (PPT), and Coriell Institute (CI). qHTS apoptosis assay in 3D cultures: For the apoptosis assay, cells were assayed in phenol red-free growth media at a density of 1,000 cells/well. Thirty microliters of cells were dispensed into 384-well, ULA, round bottom plates (Corning) using a Multidrop dispenser. Plates were spun down at 1,000 rpm for 1 min and incubated at 37 C, 5% CO2, under a humidified atmosphere for 24 hours to allow spheroid formation. Ninety-two nanoliter of compounds and controls were subsequently transferred via GNF Pintool. Plates were sealed using a breathable seal (Diversified Biotech, Dedham, MA) and incubated for 24 hours at 37C before addition of CellEvent Caspase-3/7 green detection reagent (TheremoFisher Scientific). Staurosporine at final concentrations of 3 µM was used as positive control. Spheroids were imaged using bright-field and green (EX: […]) filters and analyzed with the Celigo Tumorsphere 1+2 application software. Spheroids were first identified using bright-field segmentation, and the average fluorescent intensity of the green channel was used to quantify caspase activation as percent activity based on neutral control DMSO and positive control.
As for `COc1c(C)c2c(c(O)c1C/C=C(\C)CCC(=O)O)C(=O)OC2`, the “caspase activation, negative = activation” value was 3.92%.
Same read-out and setting: to `CC1(C)O[C@@H]2C[C@@H]3[C@H]4C[C@@H](F)C5=CC(=O)C=C[C@]5(C)[C@@]4(F)[C@@H](O)C[C@]3(C)[C@]2(C(=O)CO)O1` belongs -3.8%.
As for `CC(NCc1ccc2c(c1)nc(NC(=O)c1ccc(-c3cn[nH]c3)s1)n2CC(C)(C)O)C(C)(C)C` (stereo unspecified), the Potency is 1.44 µM (active).
With `C=C1C(=CC=C2CCC[C@]3(C)[C@@H]([C@H](C)C=C[C@H](C)C(C)C)CC[C@@H]23)C[C@@H](O)C[C@@H]1O`, the “caspase activation, negative = activation” value was -7.49%.
Regarding `COC(=O)Nc1nc2ccc(Sc3ccccc3)cc2[nH]1`, the Potency is 11.4 µM (active).
Still for that read-out and setting: next, `CC[C@]1(O)C[C@@H]2CN(CCc3c([nH]c4ccccc34)[C@@](C(=O)OC)(c3cc4c(cc3OC)N(C)[C@H]3[C@@](O)(C(=O)OC)[C@H](OC(C)=O)[C@]5(CC)C=CCN6CC[C@]43[C@@H]65)C2)C1`: 0.0722 µM (active).

For the origin of these results see PubChem BioAssay AID1347138 (National Center for Advancing Translational Sciences (NCATS), 2019).
